Bioassay records from PubChem BioAssay.
Sampled rows, rich in hits. Any-hit rate of the full collection: about 3%.
Tau fluor cs: Counterscreen qHTS for Inhibitors of Tau Fibril Formation, Fluorescence Polarization; Potency, µM (series often up to 57.7 µM), without a hit: at the top dose activity change, negative = decrease; 280,000 compounds, 0.93% hits; tau K18 P301L Alexa594 fluorescence, heparin fibrillization; note: nearly all actives have a fitted effect of over 55% in size
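Human K18 P301L tau (15 uM unlabeled plus 0.24 uM Alexa 594-labeled, final) in 100 mM sodium acetate pH 7 was mixed with compound and 20 uM heparin and incubated 6 hr at 37 C.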
TR SRC2 fluor cs: Total Fluorescence Counterscreen for Inhibitors of the Interaction of Thyroid Hormone Receptor and Steroid Receptor Coregulator 2; Potency, µM (highest dose often 106 µM), for the others: at the highest dose fluorescence change, negative = quenching; TRb/SRC2 Texas Red total fluorescence interference; AID 1479, 2009; 280,000 compounds, 0.29% hits; active = well fitted curve in either direction with a large enough effect; inconclusive = small, poorly fitted or top-dose-only effect
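Human TRb ligand-binding domain at 0.6 uM with 20 nM Texas Red SRC2 peptide in Tris buffer containing 1 uM T3 and 5% DMSO, incubated with compound 5 h at ambient temperature. Total fluorescence (555/632 nm) calculated as parallel + 2 × perpendicular.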
Tau fibril FP: qHTS for Inhibitors of Tau Fibril Formation, Fluorescence Polarization; 280,000 compounds, 0.39% hits; Microtubule-associated protein tau (Homo sapiens), P10636; K18 P301L tau heparin fibrillization, Alexa594 FP, 6 h; AID 1468, 2008; Potency, µM (top dose mostly 57.7 µM), inactives show at the top dose activity, negative = inhibition, usual class: inhibitors; note: nearly all actives have a fitted effect of over 55% in size
Target sequence (P10636 561-689 P618L limits assumed): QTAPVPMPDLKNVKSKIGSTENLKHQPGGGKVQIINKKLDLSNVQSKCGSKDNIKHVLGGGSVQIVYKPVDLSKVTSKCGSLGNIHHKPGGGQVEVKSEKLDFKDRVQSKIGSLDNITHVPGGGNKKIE
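FP of Alexa 594-tau after heparin (20 uM) induction. Substrate: human K18 P301L, 15 uM unlabeled, 0.24 uM labeled. Buffer 100 mM sodium acetate pH 7. 6 hr, 37 C.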
Tau fibril ThT: qHTS for Inhibitors of Tau Fibril Formation, Thioflavin T Binding. 270,000 compounds, 2.1% hits. Microtubule-associated protein tau (Homo sapiens), P10636. AID 1460, 2008. recombinant tau K18 P301L (four-repeat tau fragment), heparin-induced fibrillization, ThT fluorescence. Potency, µM (series often up to 57.4 µM), inactives show at the top dose activity, negative = inhibition, most hits filed as inhibitors; note: nearly all actives have a fitted effect of over 55% in size
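Heparin-induced (20 uM) aggregation of recombinant human K18 P301L tau, 15 uM unlabeled with 0.24 uM labeled, pH 7 acetate buffer, 6 hr at 37 C with compound. Fibrils quantified by 30 uM ThT fluorescence after 1 hr ambient incubation.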
TRb SRC2 PPI: qHTS for Inhibitors of the Interaction of Thyroid Hormone Receptor and Steroid Receptor Coregulator 2; Thyroid hormone receptor beta (Homo sapiens), P10828; TRbeta-SRC2 peptide binding, fluorescence polarization; receptor liganded with 1 µM T3; Potency, µM (titrated, usually from 106 µM), without a hit: at the highest dose activity change, negative = inhibition, hits mostly inhibitors; 280,000 compounds, 0.065% hits;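 note: plate controls were bound peptide for no effect and peptide without receptor for full effect; nearly all actives have a fitted effect of over 50% in size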
Target sequence (P10828 whole entry, looked up): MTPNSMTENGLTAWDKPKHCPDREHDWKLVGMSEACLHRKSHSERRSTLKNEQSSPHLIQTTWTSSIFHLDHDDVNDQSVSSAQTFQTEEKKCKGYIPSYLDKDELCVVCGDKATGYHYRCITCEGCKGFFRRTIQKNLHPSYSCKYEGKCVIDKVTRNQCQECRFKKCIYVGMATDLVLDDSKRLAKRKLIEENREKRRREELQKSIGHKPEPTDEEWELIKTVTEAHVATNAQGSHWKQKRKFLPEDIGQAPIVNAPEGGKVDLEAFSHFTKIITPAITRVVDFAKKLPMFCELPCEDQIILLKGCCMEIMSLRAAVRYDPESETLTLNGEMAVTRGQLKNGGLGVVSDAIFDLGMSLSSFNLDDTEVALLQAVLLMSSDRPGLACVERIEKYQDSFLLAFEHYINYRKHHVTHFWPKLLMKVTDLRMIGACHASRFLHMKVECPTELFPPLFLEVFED
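Each compound concentration gave % activity, normalized to unbound and bound Texas Red SRC2 controls, from polarization read after 5 hr ambient incubation with T3-loaded human TRb LBD.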
* = called active by the depositor; ? = inconclusive; nt = no result shown; [ ] = another dose, or the depositor's remark. Unless noted, calls come from the whole dose curve; as a rule, active = well fitted curve in the direction sought with a large enough effect; inconclusive = small, poorly fitted or top-dose-only effect, or another doubt; inactive = no such curve, though single readings can be large; an effect the other way counts as inactive or inconclusive. Unless noted, % is set by controls: 0 for no effect and ±100 for the full control effect; potency is the fitted concentration of half-maximal effect.

SMILES	Tau fluor cs	TR SRC2 fluor cs	Tau fibril FP	Tau fibril ThT	TRb SRC2 PPI
CCOC(=O)c1[nH]c(C)c(CCC(=O)Nc2cc(Cl)c(OC)cc2OC)c1C	-18%	-4%	13%	?	5%
CCOC(=O)N1CCC(NC(=O)c2ccc3c(c2)N(Cc2ccc(F)cc2)C(=O)c2ccccc2S3=O)CC1 (stereo not given)	-21%	-33%	-3%	-10%	-5%
Cc1[nH]c2ccc(F)cc2c1CCN(Cc1ccco1)C(=S)NC(C)(C)C	-17%	-1%	-4%	-6%	-1%
COc1ccc(-c2nc(SCC(=O)Nc3ccc4c(c3)OCO4)c(-c3ccccc3)[nH]2)cc1	14µM*[quencher]	-4%	?	0%	-2%
Cc1ccc(OCCCC(=O)Nc2sc3c(c2C(N)=O)CCC(C)C3)cc1 (stereo not given)	-5%	8%	-14%	-15%	-1%
O=C1N/C(=N/NC(=O)c2cccc3ccccc23)S/C1=C\c1ccccc1OCc1ccccc1	-29%	-4%	1%	?	-2%
Cc1ccccc1C(=O)Nc1ccc2nc(SCCOc3ccccc3)sc2c1	-17%	-1%	?	-10%	-1%
CCSc1nn(CC(=O)Nc2cccc(CC)c2)c(N)c1S(=O)(=O)c1ccccc1	18µM*[quencher]	-1%	?	-7%	11%
O=C(Oc1ccccc1F)c1nc(SCc2ccc(F)cc2)ncc1Cl	-25%	-1%	-15%	20µM*	2%
COc1cccc(NC(=O)CNC(=O)Cn2c(C)cc3ccccc3c2=O)c1	-12%	0%	-9%	-9%	3%
CN=c1scc(-c2cccs2)n1/N=C/c1ccccc1O	-3%	0%	-8%	11%	-9%
Cc1cc(OC(C)C(=O)N(Cc2ccc(N(C)C)cc2)Cc2ccco2)ccc1Cl (stereo not given)	-25%	0%	11%	-15%	-1%
CC(C)c1ccc(NC(=O)CCS(=O)(=O)c2ccc(Br)s2)cc1	-29%	28µM*[quencher]	0%	-6%	?
Cc1cc2nc3c(=O)n(CCc4ccccc4)c(=O)[nH]c3nc2cc1N	8.9µM*[quencher]	-5%	?	nt	-9%
Cc1ccc(N2C(=O)CSCC2=O)cc1	-1%	-2%	5%	-6%	3%
NC(=O)NC(=O)COC(=O)c1ccc(Cl)c(S(=O)(=O)N(Cc2ccccc2)c2ccc(Cl)cc2)c1	?	3%	11µM*	-7%	-2%
O=C(NCC(c1cccnc1)N1CCN(Cc2ccccc2)CC1)C(=O)Nc1ccc(F)cc1 (stereo not given)	5%	5%	-2%	5%	-8%
COc1cc(/C=C2\C(=O)NN(c3ccccc3)C2=O)cc([N+](=O)[O-])c1O	-30%	-3%	-6%	11µM*	0%
O=C1CCC=C1C(O)c1ccccc1 (stereo not given)	-5%	-1%	0%	-7%	2%
COc1ccccc1-c1cc(=O)c2cc(O)ccc2o1	-15%	-1%	-7%	-18%	-2%
CC(C)c1ccc(NS(=O)(=O)c2ccc3[nH]cc(C(=O)N4CCC(C(N)=O)CC4)c(=O)c3c2)cc1	-13%	0%	-7%	-10%	1%
O=C(CCc1ccc(S(=O)(=O)N2CCOCC2)cc1)N/N=C/c1ccc(O)c(O)c1O	-30%	-16%	?	25µM*	-2%
Fc1ccc(Nc2c(-c3c[nH]c4ccccc34)nc3ccccn23)cc1	7.1µM*[quencher]	-2%	-5%	-11%	-6%
COc1ccc(Nc2sc(C(=O)c3ccccc3)c(N)c2C(=O)Nc2cc(C)ccc2C)c(OC)c1	?	0%	3%	?	6%
Cc1ccc(NC(=O)CSc2nc3ccc(NC(=O)c4cccs4)cc3s2)cc1	?	-15%	?	2%	9%
SMILES	Tau fluor cs	TR SRC2 fluor cs	Tau fibril FP	Tau fibril ThT	TRb SRC2 PPI
COc1ccc(Nc2nc(-c3ccc4c(c3)NC(=O)CO4)cs2)cc1	13µM*[quencher]	-3%	-2%	7.9µM*	-3%
CCCS(=O)(=O)NCCc1sc2nc(-c3ccc(Cl)cc3)nn2c1C	-5%	-1%	?	10%	-7%
CN1C(=O)c2[nH]nc(-c3ccc(F)cc3)c2C1c1cccc(O)c1 (stereo not given)	-6%	-3%	-11%	-3%	-3%
C/C(=N\Nc1cc(C)nc(-c2ccccc2O)n1)c1ccccc1O	10µM*[quencher]	-1%	?	?	-1%
COc1cccc(NC(=O)CSc2nc(=O)[nH]c3c2CCCC3)c1	-8%	0%	-13%	-7%	3%
Cc1ccccc1OCCSc1nc2ccc(NC(=O)c3ccccc3)cc2s1	?	-1%	11µM*	-2%	6%
Oc1cccc(/C=N/Nc2cc(N3CCCC3)nc(N3CCCC3)n2)c1	16µM*[quencher]	1%	-1%	?	-27%
Cc1ccc(/C=C2/NC(=O)N(Cc3ccc(Br)cc3)C2=O)o1	-14%	3%	-11%	?	-7%
CC1(OC(=O)C2CCCC2)C(=O)C=C2C=C(c3ccsc3)N(CCCCO)C=C2C1=O (stereo not given)	-26%[11.6 µM]	-1%[11.2 µM]	-9%[11.6 µM]	?	9%[11.2 µM]
Cc1ccc(CSc2nc3ccc(NC(=O)COc4ccccc4)cc3s2)cc1	0%	-10%	-1%	-3%	8%
O=C(Nc1ccc(Cl)cc1F)c1cc(S(=O)(=O)NC2CCCCCC2)ccc1F	-14%	0%	?	5%	4%
Cc1cc(SCC(=O)N/N=C/c2ccc(O)c(O)c2O)c(C)cc1Br	14µM*[quencher]	-6%	13µM*	7.9µM*	-3%
COc1cc(/C=N\NC(=O)c2ccc(C)nc2)ccc1OC(=O)c1ccc2c(c1)OCO2	-26%	0%	25µM*	-4%	-6%
Cc1ccc(S(=O)(=O)c2nc(C(C)(C)C)oc2N2CCOCC2)cc1	-16%	-2%	40µM*	?	-21%
Nc1c(C(=O)O)cnc2c(-c3ccc(Cl)cc3)cnn12	-10%	-13%	-5%	?	-1%
O=[N+]([O-])c1ccc(C2=NN(CCO)C(=Nc3ccc(OC(F)(F)F)cc3)SC2)cc1	?	-2%	14%	14µM*	8%
CN(C)/C=C/C(=O)/C=C/c1ccc(Cl)cc1Cl	-7%	-2%	0%	?	3%
Cc1ccc(N=c2ssnc2Cl)cc1	-25%	-3%	?	14µM*	-15%
Cc1ccc(NC2Sc3ccccc3NC2=O)cc1 (stereo not given)	-22%	0%	?	16µM*	-2%
